For 30 compounds, Potency and activity change, negative = inhibition results are on record in PubChem BioAssay (NCATS).

The nature of test [1]: Cytotoxicity counterscreen for inhibitors of SARS-CoV-2 cell entry (AID 1645845). Note: nearly all actives have a fitted effect of over 50% in size. To be noted: outcome: dose series up to 57.1 µM unless noted. The method in brief:
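ATP-content luminescence (ATPLite 1step, 15 min RT) read after 48 h compound exposure of Expi293F cells stably expressing human ACE2; normalized to cells-only wells and media-only wells.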
For orientation: Counterscreens check selectivity or assay interference.

The nature of test [2]: Primary qHTS to identify inhibitors of SARS-CoV-2 cell entry (AID 1645846). Note: nearly all actives have a fitted effect of over 45% in size. As to conditions: SARS-CoV-2 pseudovirus cell entry assay, luminescence; activity change, negative = inhibition: at 57.1 µM (top of the series) unless noted. In outline:
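Inhibition of spike-mediated entry was scored in human ACE2-transfected Expi293F cells. Particles were MLV-pseudotyped with Wuhan-Hu-1 S carrying a 19-aa C-terminal deletion; signal was luciferase after two days, scaled between spike PP and fusion-protein-free PP.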

Records with an inconclusive call do not appear. Calls of active or inactive are those of the source. Calls come from the whole dose curve.
Potency is the fitted concentration of half-maximal effect.

`C[C@]12CCCN1CC1=NNC(=O)c3cc(F)cc4[nH]c2c1c34`: the Potency entry in test [1] is “inactive”. Also, the activity change, negative = inhibition in test [2] is -15.3%.

In the case of `C=CCN1C[C@H](C(=O)N(CCCN(C)C)C(=O)NCC)CC2c3cccc4[nH]cc(c34)C[C@H]21` (stereo not given in full), in test [1], the Potency entry was “inactive”. Besides, the activity change, negative = inhibition in test [2] was -15.3%.

As to `C[C@H](CCC(=O)O)[C@H]1CC[C@H]2[C@@H]3[C@H](O)C[C@@H]4C[C@H](O)CC[C@]4(C)[C@H]3CC[C@]12C`, the Potency result in test [1] was “inactive”. Also, the activity change, negative = inhibition in test [2] is -12.9%.

`C[C@@H]1CCN(C(=O)N2CCCC2)C[C@@H]1N(C)c1ncnc2[nH]ccc12`: the Potency entry in test [1] and in test [2] was “inactive” throughout.

`O=C(CCCc1ccc2cccnc2n1)NCc1cc(-c2ccc(F)c(C(F)(F)F)c2)no1`: the Potency entry in test [1] was “inactive”. Besides, in test [2], the activity change, negative = inhibition is -12.5%.

`CC(Nc1ncnc2nc[nH]c12)c1cc2cccc(Cl)c2c(=O)n1-c1ccccc1` (stereo not given): the Potency entry in test [1] is “inactive”. For the same compound, the activity change, negative = inhibition in test [2] was -36.2%.

Regarding `CN[C@@H]1[C@@H](O)[C@@H](O[C@@H]2[C@@H](O)[C@H](O[C@H]3O[C@H](CN)[C@@H](O)[C@H](O)[C@H]3O)[C@@H](N)C[C@H]2NC(=O)C(O)CN)OC[C@]1(C)O` (stereo not given in full), the Potency entry in test [1] and in test [2] was “inactive” in each case.

For the compound `CC#Cc1cncc(-c2ccc3c(c2)[C@@]2(N=C(C)C(N)=N2)C2(CCC(OC)CC2)C3)c1` (stereo not given in full), the Potency entry in test [1] and in test [2] was “inactive” in each case.

On to `COc1cccc2c1c(O)c(C(=O)N(C)c1ccc(C(F)(F)F)cc1)c(=O)n2C`, for which, in test [1], the Potency entry was “inactive”. Moreover, the activity change, negative = inhibition in test [2] is -9.47%.

Take `O=C(c1c(F)ccc(NS(=O)(=O)N2CC[C@@H](F)C2)c1F)c1c[nH]c2ncc(-c3cnc(C4CC4)nc3)cc12`: the Potency entry in test [1] was “inactive”. In test [2], the activity change, negative = inhibition was -17.3%.

Take `CCn1c(=O)c2c(nc(/C=C/c3ccc(OC)c(OC)c3)n2C)n(CC)c1=O`: the Potency result in test [1] and in test [2] was “inactive” in each case.

Consider `O=C(O)CNC(=O)c1ncc(-c2cccc(Cl)c2)cc1O`, for which the Potency result in test [1] and in test [2] was “inactive” throughout.

Turning to `Cc1cc(Nc2cc(N)ncn2)c(=O)n2c1C(=O)NC21CCCCC1`, the Potency entry in test [1] and in test [2] was “inactive” in each case.

On to `O=c1sn(-c2cccc3ccccc23)c(=O)n1Cc1ccccc1`, for which the Potency entry in test [1] and in test [2] was “inactive” in each case.

For `Nc1ncnc2c1c(COc1cccc(Cl)c1)nn2C1CCOCC1`, the Potency result in test [1] and in test [2] was “inactive” each time.

Regarding `N#Cc1ccnc(N2C(=O)CC[C@H]2C(=O)N(c2cncc(F)c2)C(C(=O)NC2CC(F)(F)C2)c2ccccc2Cl)c1` (stereo not given in full), the Potency result in test [1] was “inactive”. Further, the activity change, negative = inhibition in test [2] is -25.5%.

With `C/C=C1\NC(=O)[C@H]2CSSCC/C=C\[C@H](CC(=O)N[C@H](C(C)C)C(=O)N2)OC(=O)[C@H](C(C)C)NC1=O`, the Potency was 6.31 µM (active) in test [1] and 7.08 µM (active) in test [2].

For the compound `CCO[C@@H]1OC(=O)C[C@@H]1NC(=O)[C@@H]1CCCN1C(=O)[C@@H](NC(=O)c1ccc(N)c(Cl)c1)C(C)(C)C`, the Potency entry in test [1] was “inactive”. Besides, the activity change, negative = inhibition in test [2] is -14.2%.

With `O=C(/C=C\n1cnc(-c2cc(C(F)(F)F)cc(C(F)(F)F)c2)n1)NNc1ccccn1`, the Potency in test [1] was 2.51 µM (active); in test [2] it was 3.16 µM (active).

For `Cn1cc(-c2ccc3c(c2)CCN3C(=O)Cc2cccc(C(F)(F)F)c2)c2c(N)ncnc21`, the Potency result in test [1] is “inactive”. Also, the activity change, negative = inhibition in test [2] came to 3.56%.

For the compound `CO[C@H]1O[C@@H]2O[C@@]3(C)CC[C@H]4[C@H](C)CC[C@@H]([C@H]1C)[C@@]24OO3`, the Potency result in test [1] is “inactive”. The activity change, negative = inhibition in test [2] was -14.8%.

Turning to `CC1(N)CCN(c2cnc(-c3cccc(Cl)c3Cl)c(N)n2)CC1`, the Potency result in test [1] is “inactive”. The activity change, negative = inhibition in test [2] was -2.57% [at 27.1 µM].

Turning to `CC1(C)SCCN(S(=O)(=O)c2ccc(OCC#CCO)cc2)[C@H]1C(=O)NO`, the Potency result in test [1] is “inactive”. For the same compound, the activity change, negative = inhibition in test [2] is -8.73%.

Regarding `Cc1[nH]cnc1CN1CCN(C(=O)N[C@@H](CC(C)C)C(=O)O)[C@@H](Cc2ccccc2)C1=O`, the Potency entry in test [1] is “inactive”. In addition, the activity change, negative = inhibition in test [2] turned out to be 3.22%.

With `CNc1nc(Nc2cnn([C@H]3CCN(C4COC4)C[C@@H]3F)c2Cl)ncc1C(F)(F)F`, the Potency entry in test [1] and in test [2] was “inactive” throughout.

`Cc1cc(O)c(-c2ccc([C@@H](C)CN)cc2)c2c1[nH]c(=O)c1sccc12`: in test [1], the Potency result is “inactive”. Moreover, the activity change, negative = inhibition in test [2] was -4.37%.

Consider `CCN1CCN(Cc2ccc(NC(=O)c3ccc(C)c(/C=C/c4cnc5[nH]ccc5c4OC)c3)cc2C(F)(F)F)CC1`, for which the Potency in test [1] was 35.5 µM (active); in test [2], 10 µM (active).

`CCCCNc1ncc2c(-c3ccc(F)cc3)nn(CC3CCC(N)CC3)c2n1` (stereo not given): in test [1], the Potency entry is “inactive”. The Potency in test [2] is 10 µM (active).

Consider `Cn1cc(-c2cnc3ccc4ccc(CS(=O)(=O)NCc5ccccn5)cc4c(=O)c3c2)cn1`, for which the Potency result in test [1] is “inactive”. The activity change, negative = inhibition in test [2] was -59.2%.

Turning to `COc1c(Nc2ncc(Cl)c(N[C@H]3[C@H](C(N)=O)[C@@H]4C=C[C@@H]3C4)n2)ccc2c1CCC(N1CCOCC1)CC2` (stereo not given in full), in test [1], the Potency entry is “inactive”. Also, the activity change, negative = inhibition in test [2] is -55.4%.
